In the library only some 19% were active in any assay of this set; here they are far more common.
TDP1 cell CPT = DT40-hTDP1 cell growth loss with CPT; Potency, µM (titrated, usually from 46.2 µM), actives largely listed as inhibitors; AID 686979; 12% of 420,000 active; chicken DT40 Tdp1-/-;hTDP1 cells + 20 nM CPT, ATP luminescence, 48 h; also: nearly all actives have a fitted effect of over 55% in size
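Cell growth measured by CellTiter-Glo luminescence after a minimum 48 h, 37 C compound exposure with 20 nM CPT in Tdp1-knockout DT40 cells stably expressing hTDP1, seeded 400/well; qHTS titration format.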
HT1080-NT tox = kills 2HG-producing HT-1080-NT fibrosarcoma cells; HT-1080-NT fibrosarcoma viability, CellTiter-Glo ATP luminescence, 48 h; Potency, µM (highest dose often 46.1 µM), actives largely listed as cytotoxic; 1.6% of 360,000 active; AID 686970;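 also: NT is the 2HG producing partner of a matched IDH1 knockdown line; nearly all actives have a fitted effect of over 55% in size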
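Viability by CellTiter-Glo luminescence after 48 h compound exposure at 37C of HT-1080-NT cells (750/well, RPMI, 5% FBS). % activity scaled between DMSO wells and medium-only wells, then curve-fitted and categorized by curve class.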
HT1080 IDH1KD tx = kills HT-1080 cells with IDH1 knockdown | 2% of 360,000 active | AID 686971 | Potency, µM (highest dose often 46.1 µM), actives largely listed as cytotoxic | HT-1080 IDH1 knockdown viability, ATP luminescence, 48 h
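In this qHTS, HT-1080 cells depleted of IDH1 are exposed for 48 h at 37 °C to compound titrations. Toxicity is scored from CellTiter-Glo luminescence, with DMSO as full viability and medium alone as none.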
ELG1 repair inh = blocks ELG1-dependent DNA repair in HEK293T cells; HEK293T ELG1-luciferase reporter, luminescence, 16 h; DNA damage induced by 5-fluorouridine; Potency, µM (highest dose often 46.1 µM), actives largely listed as inhibitors; 2.3% of 330,000 active; AID 504467; also: nearly all actives have a fitted effect of over 55% in size
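5-Fluorouridine DNA damage + compound/DMSO, 2,000 cells/well, 16 h, 37 °C/5% CO2. ONE-Glo, 30 min RT, luminescence. Readout = decrease in reporter signal.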
IL-1B inflam inh = inflammasome signaling inhibition, IL-1 beta readout | AID 743279 | THP-1 LPS/ATP IL-1B secretion, AlphaLISA, 16 h; hits give low values | 4.7% of 360,000 active | activity change, % at 57.5 µM; in the data active = activity change below about -50%; inconclusive = mostly about -30% to -49%
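THP-1 cells pretreated 1 hr with compounds (up to 57.5 uM final), then stimulated with LPS (250 ng/mL final) plus ATP (1.25 mM final); secreted IL-1B measured by AlphaLISA after 16 hr, decreased signal indicating inhibition.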
TDP1 cell noCPT = qHTS for Inhibitors of human tyrosyl-DNA phosphodiesterase 1 (TDP1): qHTS in cells in absence of CPT | 15% of 420,000 active | DT40 Tdp1-/- hTDP1 cells, no CPT, ATP luminescence, 48 h | Potency, µM (series often up to 46.2 µM), most hits filed as inhibitors | AID 686978, 2013; also: nearly all actives have a fitted effect of over 55% in size
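Readout: luminescence from CellTiter-Glo after 30 min in the dark at RT. Cells: DT40 Tdp1-/- with stable hTDP1, 400/well. Exposure: compounds alone, ≥48 hr, 37 °C.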
Hits are given with their value; [ ] = dose if it differs, or a comment. Unless noted, calls follow the shape of the dose curve; as a rule, active = well fitted curve in the direction sought with a large enough effect; inconclusive = small, poorly fitted or top-dose-only effect, or another doubt; inactive = no such curve, though single readings can be large; an effect the other way counts as inactive or inconclusive.

For Cc1ccc2c(c1)[C@H]1[C@H](CO2)[C@H](c2ccccc2)[C@]2(C)C(=O)Nc3ccc(Cl)cc3C(=O)N12 the results were TDP1 cell CPT inconclusive, HT1080-NT tox inactive, HT1080 IDH1KD tx inconclusive, ELG1 repair inh inconclusive, IL-1B inflam inh inconclusive and TDP1 cell noCPT 15µM.
For COc1ccc(S(=O)(=O)Nc2ccc(-n3cnnn3)cc2)cc1[N+](=O)[O-] the results were TDP1 cell CPT inactive, HT1080-NT tox inactive, HT1080 IDH1KD tx inactive, ELG1 repair inh inactive, IL-1B inflam inh inactive and TDP1 cell noCPT inactive.
`COc1ccccc1CNc1ccc(-c2nc(C)no2)cc1[N+](=O)[O-]` gave TDP1 cell CPT 7.31µM and TDP1 cell noCPT 7.31µM.
Nc1nc(N)c2cc([N+](=O)[O-])ccc2n1 was read as TDP1 cell CPT inactive, HT1080-NT tox inactive, HT1080 IDH1KD tx inactive, IL-1B inflam inh inactive and TDP1 cell noCPT inconclusive.
CCCCN(C=O)c1c(CC)nc2c(OCCOc3ccccc3)cccn12 was read as TDP1 cell CPT inconclusive, HT1080-NT tox inactive, HT1080 IDH1KD tx inactive, IL-1B inflam inh inactive and TDP1 cell noCPT 20.6µM.
For COc1ccc(C2c3c(n(C)c4ccccc34)C(=O)N2CC(=O)Nc2ccc(F)cc2)cc1 (stereo unspecified) the results were TDP1 cell CPT inactive and TDP1 cell noCPT inactive.
`O=C(CC1N=C2c3ccccc3N=C(SCC(=O)Nc3cccc(Cl)c3)N2C1=O)NCc1cccs1` (stereo unspecified) gave TDP1 cell CPT inconclusive and TDP1 cell noCPT 23µM.
For CN(C)CCCNc1ccc(-c2n[nH]c(=O)c3ccccc23)cc1[N+](=O)[O-] the results were TDP1 cell CPT 10.3µM, HT1080-NT tox inactive, HT1080 IDH1KD tx inactive, ELG1 repair inh inactive, IL-1B inflam inh inactive and TDP1 cell noCPT 23.1µM.
O=C1CCN(CCc2ccccc2)CCN1[C@H](COc1ccccc1)c1ccccc1 was read as TDP1 cell CPT 15µM, HT1080-NT tox inactive, HT1080 IDH1KD tx inactive, ELG1 repair inh inactive, IL-1B inflam inh inactive and TDP1 cell noCPT 14µM.
O=S(=O)(c1ccccc1)N1N=C(c2ccc(O)cc2)CC1c1ccco1 (stereo unspecified) was read as TDP1 cell CPT 8.2µM, HT1080-NT tox inactive, HT1080 IDH1KD tx inactive, ELG1 repair inh inconclusive, IL-1B inflam inh inactive and TDP1 cell noCPT 7.3µM.
Screening CCC(=NCc1ccc(Cl)c(Cl)c1)c1nc(-c2ccco2)oc1O returned TDP1 cell CPT inconclusive, HT1080-NT tox inactive, HT1080 IDH1KD tx inconclusive, ELG1 repair inh inconclusive, IL-1B inflam inh -64 and TDP1 cell noCPT inconclusive.
For COc1cccc(CNC(=O)CCS(=O)(=O)c2ccc3c(c2)oc(=O)n3C)c1 the results were TDP1 cell CPT inactive, HT1080-NT tox inactive, HT1080 IDH1KD tx inactive, ELG1 repair inh inactive, IL-1B inflam inh inactive and TDP1 cell noCPT inactive.
Screening Cc1cccc(C)c1NC(=O)COC(=O)[C@@H]1CCCN1C(=O)c1cccs1 returned TDP1 cell CPT inactive, HT1080-NT tox inactive, HT1080 IDH1KD tx inactive, ELG1 repair inh inactive, IL-1B inflam inh inactive and TDP1 cell noCPT inactive.
`O=C(CCNS(=O)(=O)c1ccc2ccccc2c1)NCCOc1ccccc1` gave TDP1 cell CPT inconclusive, HT1080-NT tox inactive, HT1080 IDH1KD tx inactive, ELG1 repair inh inactive, IL-1B inflam inh inactive and TDP1 cell noCPT inconclusive.
For O=c1c(=O)n(-c2ccccc2)ccn1Cc1c(F)cccc1Cl the results were TDP1 cell CPT inactive and TDP1 cell noCPT inactive.
COC(=O)[C@@]12CCCCN1[C@H](c1ccc(-c3ccc(C(C)=O)cc3)cc1)[C@@H]1C(=O)N(C)C(=O)[C@@H]12 was read as TDP1 cell CPT 14.6µM, HT1080-NT tox inactive, HT1080 IDH1KD tx inactive, ELG1 repair inh inconclusive, IL-1B inflam inh inactive and TDP1 cell noCPT 23.1µM.
`O=C(c1ccc(Cn2cc(Cl)c([N+](=O)[O-])n2)cc1)N1CCN(Cc2ccccc2)CC1` gave TDP1 cell CPT inconclusive, HT1080-NT tox inactive, HT1080 IDH1KD tx inactive, ELG1 repair inh inactive, IL-1B inflam inh inconclusive and TDP1 cell noCPT inconclusive.
`COc1ccc(/C=C(\NC(=O)c2ccc([N+](=O)[O-])cc2)C(=O)NCCCN2CCOCC2)cc1` gave TDP1 cell CPT inactive, HT1080-NT tox inactive, HT1080 IDH1KD tx inactive, ELG1 repair inh inactive, IL-1B inflam inh inactive and TDP1 cell noCPT inactive.
For CCN1CCOC(=O)C1CC(=O)Nc1ccccc1C(F)(F)F (stereo unspecified) the results were TDP1 cell CPT 3.3µM and TDP1 cell noCPT 3.7µM.
Cc1cc(C)c(NC(=O)CCn2c(=O)c3cccn3c3ccccc32)c(C)c1 was read as TDP1 cell CPT inconclusive and TDP1 cell noCPT 16.4µM.
Screening O=C(COc1ccccc1Cl)N(Cc1ccco1)C1CCS(=O)(=O)C1 (stereo unspecified) returned TDP1 cell CPT inactive, HT1080-NT tox inactive, HT1080 IDH1KD tx inactive, ELG1 repair inh inactive, IL-1B inflam inh inactive and TDP1 cell noCPT inactive.
COc1ccc(-c2ccc(=O)n(CC(=O)Nc3ccccc3C(F)(F)F)n2)cc1 was read as TDP1 cell CPT inactive and TDP1 cell noCPT inactive.
Screening CCN1C(=O)/C(=C2/Sc3ccccc3N2CC)S/C1=N\c1ncn[nH]1 returned TDP1 cell CPT inconclusive, HT1080-NT tox inactive, HT1080 IDH1KD tx inactive, ELG1 repair inh inconclusive, IL-1B inflam inh -55 and TDP1 cell noCPT 23µM.
Screening CCCCNc1cc(F)nc(N)n1 returned TDP1 cell CPT inactive, HT1080-NT tox inactive, HT1080 IDH1KD tx inactive, ELG1 repair inh inactive, IL-1B inflam inh inactive and TDP1 cell noCPT inactive.
Screening COC(=O)[C@@]12CCCCN1[C@H](c1ccc(-c3ccc(OC)cc3)cc1)[C@@H]1C(=O)N(C)C(=O)[C@@H]12 returned TDP1 cell CPT 20.6µM, HT1080-NT tox inactive, HT1080 IDH1KD tx inactive, ELG1 repair inh inconclusive, IL-1B inflam inh inactive and TDP1 cell noCPT 20.6µM.
Screening COc1ccc2c(c1)OC(C)CN(CCC(=O)NCC1OCCc3ccccc31)C2 (stereo unspecified) returned TDP1 cell CPT inactive[9.04 µM] and TDP1 cell noCPT inactive.
Screening COCCCNC(=O)C[C@H]1C[C@H](C(=O)N2CCCCC2)[C@@]2(C)c3[nH]c4ccc(Cl)cc4c3CCN2C1=O returned TDP1 cell CPT 21µM, HT1080-NT tox inactive, HT1080 IDH1KD tx inactive, ELG1 repair inh inconclusive, IL-1B inflam inh inactive and TDP1 cell noCPT 13µM.

From PubChem BioAssay
